Source: PubChem BioAssay (NCATS)
Records with an inconclusive call do not appear. Where a call stands in place of a potency, no number is given. Active and inactive are the calls of the source. The call rests on the fitted dose curve; in most records, active means well fitted cell-killing curve with a large enough effect; inconclusive means small, poorly fitted or top-dose-only effect, or effect the other way; inactive means flat fitted curve, though single readings scatter. Where a SMILES comes first, the peptide text is derived from it. [ ]: non-standard residue; d: D form. ξ: configuration not given here. ξPhe(βξ-Me) = CC(c1ccccc1)C(N)C(=O)O; GABA = NCCCC(=O)O

Each compound was assayed on JEG-3 (assay: Primary qHTS to identify gynecologic anti-cancer compounds using libraries of approved drugs and bioactive compounds (AID 1345084; further: nearly all actives have a fitted effect of over 55% in size)). Details: Gynecologic cancer cell panel viability, ATPlite luminescence, 48 h; series mostly up to 57.5 µM.
Procedure, shortened: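 Cytotoxicity screen measuring ATP content by luciferase luminescence. Each compound is applied at five concentrations for 48 h at 37 C with 5% CO2.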

Compound | activity change, negative = cytotoxicity | Potency
O=C(OCc1cccc(O)c1O[C@@H]1O[C@H](CO)[C@@H](O)[C@H](O)[C@H]1O)C1(O)C(=O)C2C=CC1C1C=CC(=O)C(O)(C(=O)OCc3cccc(O)c3O[C@@H]3O[C@H](CO)[C@@H](O)[C@H](O)[C@H]3O)C21 (stereo not given in full) | 0.323% [at 11.6 µM] (inactive) | 
C/C=C(\C)C(=O)O[C@H]1[C@H](O)[C@]2(COC(C)=O)[C@H](O)C[C@]3(C)C(=CCC4[C@@]5(C)CC[C@H](O[C@@H]6O[C@H](C(=O)O)[C@@H](O[C@@H]7O[C@H](CO)[C@@H](O)[C@H](O)[C@H]7O)[C@H](O)[C@H]6O[C@@H]6O[C@H](CO)[C@@H](O)[C@H](O)[C@H]6O)[C@](C)(CO)C5CC[C@]43C)[C@@H]2CC1(C)C (stereo not given in full) | -4.88% [at 11.6 µM] (inactive) | 
CC(=O)O[C@@H]1C[C@@]23C[C@@]24CC[C@H](OC2OC[C@@H](O)[C@H](O)[C@H]2O)C(C)(C)[C@@H]4CC[C@H]3[C@]2(C)CC3OC4(C[C@@H](C)C3[C@@]12C)OCC1(C)OC14 (stereo not given in full) |  | inactive
COc1ccc2c(c1O)OC[C@H]1c3ccc(O)cc3O[C@@H]21 |  | inactive
CC1=CC(=O)C2C(C)(C)CCCC2(C)C12CCC1(COC(=O)C1)O2 (stereo not given) |  | inactive
C[C@]1(O)CC[C@@H]2C(C(=O)O)=CO[C@@H](O[C@@H]3O[C@H](COC(=O)c4ccc(O)cc4)[C@@H](O)[C@H](O)[C@H]3O)[C@@H]21 |  | inactive
O=C(c1ccccn1)c1cnn2c(-c3ccncc3)ccnc12 |  | inactive
C=CC1(C)C=C2C(O)CC3C(C)(C(=O)O)CCCC3(C)C2CC1 (stereo not given) |  | inactive
COC(=O)C1=CO[C@@H](O[C@@H]2O[C@H](COC(=O)/C=C/c3cc(OC)c(O)c(OC)c3)[C@@H](O)[C@H](O)[C@H]2O)[C@@H]2C(CO)=CC[C@H]12 |  | inactive
CC12CCC3C(C)(C)C(O)CCC3(C)C1Cc1c(oc(C(=O)O)cc1=O)O2 (stereo not given) |  | inactive
C=C(C)C(C)C1OC23CC4(CO2)C(CCC2C5(C)CCC(OC6OCC(O)C(OC7OC(CO)C(O)C(OC8OCC(O)C(O)C8O)C7O)C6OC6OC(CO)C(O)C6O)C(C)(C)C5CCC24C)C3C(C)(O)C1OC(C)=O (stereo not given) | -1.98% [at 11.6 µM] (inactive) | 
CC(=O)Oc1cc2c(s1)CCN([C@H](C(=O)C1CC1)c1ccccc1F)C2 |  | inactive
Cc1ncc([N+](=O)[O-])n1CC(O)CN1CCOCC1 (stereo not given) |  | inactive
O=C(c1ccc(NS(=O)(=O)c2cccc3cccnc23)cc1)N1CCN(CC2CC2)CC1 |  | inactive
C/C(=C\CCC(C)(O)c1ccc(C)cc1)C(=O)O (stereo not given) |  | inactive
COc1cc(C2Oc3c(OC)cc(/C=C/C(=O)OC[C@H]4O[C@@H](OC(C)(C)C(=O)O)[C@H](O)[C@@H](O)[C@@H]4O)cc3C2CO)ccc1O (stereo not given in full) |  | inactive
CC(C)CC1NC(=O)C(C(C)c2ccccc2)NC(=O)C(C(C)C)NC(=O)C(C)NC(=O)CCCNC(=O)C(Cc2c[nH]c3ccccc23)NC(=O)C(C)NC1=O (stereo not drawn) (cyclo([GABA]AV[ξPhe(βξ-Me)]LAW); configuration not given here) |  | inactive
C=CC1C(O[C@@H]2O[C@H](CO)[C@@H](O)[C@H](O)[C@H]2O)OC=C(C(=O)OC)C1CC(=O)O (stereo not given in full) |  | inactive
CC1CCC2(NC1)OC1C(=O)C3C4CCC5CC(O[C@@H]6O[C@H](CO)[C@@H](O)[C@H](O)[C@H]6O[C@@H]6O[C@@H](C)[C@H](O)[C@@H](O)[C@H]6O)CCC5(C)C4CCC3(C)C1C2C (stereo not given in full) |  | inactive
C=C(C(=O)O)C1CCC(C)C2CCC(=O)OC2(C)C1 (stereo not given) |  | inactive
CC1(C)C(=O)N2c3ccccc3[C@]3(CC(n4cnc5ccccc5c4=O)C(=O)O3)[C@H]2N1O (stereo not given in full) |  | inactive
CC(C)c1nc(N(C)S(C)(=O)=O)nc(-c2ccc(F)cc2)c1/C=C/[C@@H](O)C[C@@H](O)CC(=O)O |  | inactive
O=C(O)Cc1nn(Cc2nc3cc(C(F)(F)F)ccc3s2)c(=O)c2nccnc12 |  | inactive
O=C(O)CCc1cc2ccoc2cc1O[C@@H]1O[C@H](CO[C@@H]2OC[C@](O)(CO)[C@H]2O)[C@@H](O)[C@H](O)[C@H]1O |  | inactive
COc1ccc(/C=C/C(=O)O[C@@H]2[C@@H](OC(C)=O)[C@@H](OC(C)=O)[C@H](O[C@H]3[C@@H]4C=CO[C@@H](O[C@@H]5O[C@H](CO)[C@@H](O)[C@H](O)[C@H]5O)[C@@H]4[C@@]4(CO)O[C@@H]34)O[C@H]2C)cc1O |  | inactive
